The panel holds about 83,000 compounds, 20% with a hit somewhere; the sample as a whole holds those more often.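 Assay: single dose, 48 h. Readout: percent growth (0 = no net growth; negative = cell death). Active: <10.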 Unmarked numbers belong to inactive results. Activity calls are given as the source filed them.

This passage reports growth results from PubChem BioAssay (NCI).

Among the test systems are NCI-H23 lung; NCI-H226 lung; NCI-H322M lung; HOP-62 NSCLC; NCI-H460 lung; HOP-92 NSCLC; A549/ATCC NSCLC; 786-0 renal; COLO 205 colon; DU-145 prostate; K-562 leukemia; MALME-3M melanoma; MDA-MB-231 breast; SF-268 CNS; SF-295 CNS; SF-539 CNS; M14 melanoma; RXF 393 renal; UACC-257 melanoma.
What all share (assay): NCI-60 one-dose screen, 48 h (100 = growth as untreated, 0 = no growth, -100 = all killed)
Settings in all cases: 10 µM unless noted

`CCN(CC)c1ccc(C(=C2C=CC(=[N+](CC)Cc3cccc(S(=O)(=O)O)c3)C=C2)c2ccc(N(CC)Cc3cccc(S(=O)(=O)O)c3)cc2)cc1`: the growth with NCI-H23 lung was 45.2%; in the assay on NCI-H226 lung it was 71.3%; in the assay on NCI-H322M lung, 58.3%; with HOP-62 NSCLC, 1.01% (active); in the assay with NCI-H460 lung it was 49.1%; in the assay on HOP-92 NSCLC, 66.3%. The growth with A549/ATCC NSCLC is -4.01% (active); with 786-0 renal, 55.9%; in the assay with COLO 205 colon it was 14%; with DU-145 prostate, 37.2%; with K-562 leukemia, 7.9% (active); in the assay on MALME-3M melanoma, 59.4%. The growth is 62.3% in the assay with MDA-MB-231 breast; 34.5% in the assay on SF-268 CNS; 15.5% with SF-295 CNS; 62.1% with SF-539 CNS; 19.5% with M14 melanoma.
For `O=C(Oc1ccccc1)C(Br)C(Br)c1ccccc1` (stereo unspecified), the growth in the assay on NCI-H23 lung was 112%; in the assay on NCI-H226 lung it was 107%; with NCI-H322M lung it was 179%; in the assay on HOP-62 NSCLC it was 107%; in the assay with NCI-H460 lung, 109%; with HOP-92 NSCLC it was 81.6%. In addition, the growth in the assay with A549/ATCC NSCLC was 91.9%; with 786-0 renal it was 98.3%; with COLO 205 colon, 49.4%; in the assay with DU-145 prostate, -38.7% (active); with K-562 leukemia, -44.2% (active); with MDA-MB-231 breast it was 101%. Also, the growth was 98.2% in the assay with RXF 393 renal; 78.7% in the assay on SF-268 CNS; 130% in the assay on SF-295 CNS; 110% in the assay with SF-539 CNS; 93.9% in the assay with UACC-257 melanoma; 102% with M14 melanoma.
`CCOC(=O)N1CCC(N=C2CSc3nnc(-c4cc(C(F)(F)F)cc(C(F)(F)F)c4)n3N2)CC1`: the growth in the assay with NCI-H23 lung is 15.3%; in the assay with NCI-H226 lung, 29.4%; with NCI-H322M lung it was 67.4%; in the assay with HOP-62 NSCLC it was -4.27% (active); with NCI-H460 lung it was 18.2%; with HOP-92 NSCLC, 19.9%. Further, the growth in the assay with A549/ATCC NSCLC is 21.5%; in the assay with COLO 205 colon, -9.91% (active); with DU-145 prostate it was 64.6%; in the assay with K-562 leukemia it was 28.3%; in the assay with MALME-3M melanoma it was 68.4%; in the assay with MDA-MB-231 breast it was 34.4%. The growth with SF-268 CNS was 50.2%; with SF-295 CNS it was 33.4%; in the assay with SF-539 CNS it was 18.3%; with UACC-257 melanoma it was 48.6%; with M14 melanoma it was 27.5%.
On to `CN1CCN(CCCCCN=c2cc3c(=O)n(CCCCCN4CCN(C)CC4)c(=O)c4c(NCCCCCN5CCN(C)CC5)cc5c(O)n(CCCCCN6CCN(C)CC6)c(=O)c2c5c4-3)CC1`, for which the growth with NCI-H23 lung is 34.1%; in the assay with NCI-H226 lung, 0.125% (active); in the assay with NCI-H322M lung it was -23.2% (active); with HOP-62 NSCLC, 14.6%; with NCI-H460 lung, 5.16% (active); in the assay with HOP-92 NSCLC, 2.86% (active). Also, the growth was 5.01% (active) with A549/ATCC NSCLC; 92.9% in the assay with 786-0 renal; -15.4% (active) in the assay with COLO 205 colon; 0.918% (active) in the assay on DU-145 prostate; 8.94% (active) in the assay with K-562 leukemia; -34% (active) with MDA-MB-231 breast. In addition, the growth in the assay on RXF 393 renal is 64.4%; with SF-268 CNS, -2.31% (active); in the assay with SF-295 CNS it was 36.4%; in the assay with SF-539 CNS, 10.4%; with UACC-257 melanoma it was -11.4% (active); with M14 melanoma, 81.8%.
Turning to `Cn1c(N2N=C(c3ccc(Cl)cc3)CC2c2ccccc2)nc(-c2ccccc2)c(C#N)c1=O` (stereo unspecified), the growth is 66.3% with NCI-H23 lung; 74.5% with NCI-H226 lung; 83.5% in the assay on NCI-H322M lung; 83% in the assay with HOP-62 NSCLC; 58.7% in the assay with NCI-H460 lung; 16% in the assay with HOP-92 NSCLC. In addition, the growth in the assay with A549/ATCC NSCLC is 64.8%; in the assay on 786-0 renal, 84.4%; with COLO 205 colon, 99.4%; with DU-145 prostate, 89.4%; in the assay on MALME-3M melanoma it was 97.6%; in the assay on MDA-MB-231 breast, 58.6%. Moreover, the growth in the assay on RXF 393 renal is 96.4%; with SF-268 CNS it was 57.9%; with SF-295 CNS it was 85.4%; in the assay on SF-539 CNS, 103%; with M14 melanoma, 90%.
In the case of `CCCCCCCCN(CCO)CCCCCCCC`, the growth with NCI-H23 lung was 103%; in the assay on NCI-H226 lung it was 92.8%; in the assay on NCI-H322M lung, 96.1%; in the assay on HOP-62 NSCLC, 103%; in the assay on NCI-H460 lung, 106%; in the assay with HOP-92 NSCLC it was 97%. The growth was 99.7% with A549/ATCC NSCLC; 101% with 786-0 renal; 107% in the assay on COLO 205 colon; 112% with DU-145 prostate; 104% with K-562 leukemia; 117% in the assay with MDA-MB-231 breast. Moreover, the growth in the assay on RXF 393 renal was 93.2%; with SF-268 CNS, 107%; in the assay on SF-539 CNS, 94.4%; in the assay on UACC-257 melanoma it was 94.3%; in the assay on M14 melanoma, 101%.
With `CCCCCN(CCCCC)CCCNc1c2c(nc3ccc(Cl)cc13)CCCC2`, the growth in the assay with NCI-H23 lung was 30.7%; in the assay with NCI-H226 lung, 50.8%; in the assay on NCI-H322M lung, 73.8%; in the assay with HOP-62 NSCLC, 44.3%; in the assay with NCI-H460 lung, 34%; with HOP-92 NSCLC, -6.23% (active). Further, the growth in the assay on A549/ATCC NSCLC was 31.8%; in the assay on COLO 205 colon, -11% (active); with DU-145 prostate, 66.6%; with K-562 leukemia, 14.2%; with MALME-3M melanoma, 35.5%; with MDA-MB-231 breast, 18.5%. Also, the growth in the assay on RXF 393 renal is 57.1%; with SF-268 CNS it was 76.1%; in the assay on SF-295 CNS, 37.8%; in the assay with SF-539 CNS it was 47%; with UACC-257 melanoma, 13.2%.
`CC(=O)Nc1c(Cl)cc2c(c1Cl)Cc1ccccc1-2`: the growth with NCI-H23 lung was 91.5%; with NCI-H226 lung, 90.7%; in the assay with NCI-H322M lung, 106%; in the assay with HOP-62 NSCLC, 107%; with NCI-H460 lung, 104%; with HOP-92 NSCLC, 87.7%. In addition, the growth in the assay on A549/ATCC NSCLC was 92.1%; with 786-0 renal, 108%; in the assay with COLO 205 colon it was 112%; in the assay with DU-145 prostate, 108%; in the assay with K-562 leukemia, 104%; in the assay with MDA-MB-231 breast it was 80.3%. Moreover, the growth with RXF 393 renal was 104%; with SF-268 CNS, 111%; in the assay on SF-295 CNS, 132%; with SF-539 CNS it was 105%; in the assay on UACC-257 melanoma, 106%; in the assay on M14 melanoma, 107%.
With `COc1ccc(CCN2C(=O)CCC3=C2CCCC3=O)cc1OC`, the growth in the assay on NCI-H23 lung was 98.2%; with NCI-H226 lung it was 105%; with NCI-H322M lung, 98%; in the assay on HOP-62 NSCLC it was 95.3%; in the assay with NCI-H460 lung it was 106%; with HOP-92 NSCLC it was 78.2%. Moreover, the growth with A549/ATCC NSCLC was 106%; in the assay on 786-0 renal, 108%; in the assay with COLO 205 colon it was 88.6%; in the assay with K-562 leukemia, 106%; with MALME-3M melanoma it was 91.7%; in the assay with MDA-MB-231 breast it was 89.9%. The growth is 113% in the assay on RXF 393 renal; 136% in the assay on SF-268 CNS; 112% in the assay on SF-295 CNS; 103% in the assay on SF-539 CNS; 99.1% with M14 melanoma.
